From PubChem BioAssay (NCI)
Compounds without any hit were thinned out: in the full panel of roughly 83,000, 20% have a hit.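 Plates (96-well) were seeded with cells, treated with compound at one concentration, and incubated for 48 hours before percent growth was determined.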 A number with no mark means an inactive call. Activity calls are given as the source filed them. The calls were made as follows: active = growth percent below 10; inactive = the rest.

Columns and labels:
Assay in all cases: NCI-60 one-dose screen, 48 h (100 = growth as untreated, 0 = no growth, -100 = all killed)
Settings in all cases: 10 µM unless noted
SK-MEL-2 melanoma = test system: SK-MEL-2 melanoma
EKVX NSCLC = test system: EKVX NSCLC
SN12C renal = test system: SN12C renal
UO-31 renal = test system: UO-31 renal
TK-10 renal = test system: TK-10 renal
ACHN renal = test system: ACHN renal
CAKI-1 renal = test system: CAKI-1 renal
CCRF-CEM leukemia = test system: CCRF-CEM leukemia
MOLT-4 leukemia = test system: MOLT-4 leukemia
SR leukemia = test system: SR leukemia
RPMI-8226 leukemia = test system: RPMI-8226 leukemia
OVCAR-8 ovarian = test system: OVCAR-8 ovarian
OVCAR-5 ovarian = test system: OVCAR-5 ovarian
OVCAR-4 ovarian = test system: OVCAR-4 ovarian
IGROV1 ovarian = test system: IGROV1 ovarian
OVCAR-3 ovarian = test system: OVCAR-3 ovarian
HS 578T breast = test system: HS 578T breast
NCI/ADR-RES ovarian = test system: NCI/ADR-RES ovarian
SK-OV-3 ovarian = test system: SK-OV-3 ovarian
A498 renal = test system: A498 renal

| SMILES | growth (SK-MEL-2 melanoma) | growth (EKVX NSCLC) | growth (SN12C renal) | growth (UO-31 renal) | growth (TK-10 renal) | growth (ACHN renal) | growth (CAKI-1 renal) | growth (CCRF-CEM leukemia) | growth (MOLT-4 leukemia) | growth (SR leukemia) | growth (RPMI-8226 leukemia) | growth (OVCAR-8 ovarian) | growth (OVCAR-5 ovarian) | growth (OVCAR-4 ovarian) | growth (IGROV1 ovarian) | growth (OVCAR-3 ovarian) | growth (HS 578T breast) | growth (NCI/ADR-RES ovarian) | growth (SK-OV-3 ovarian) | growth (A498 renal) |
| --- | --- | --- | --- | --- | --- | --- | --- | --- | --- | --- | --- | --- | --- | --- | --- | --- | --- | --- | --- | --- |
| CCOC(=O)Cc1csc2nc(-c3ccccc3)nn12 | 114% | 105% | 106% | 97% | 126% | 99.7% | 111% | 103% | 111% | 98.8% | 113% | 98.3% | 92.9% | 105% | 104% | 117% | 103% | 104% | – | – |
| CNC=O | 110% | 156% | 99.8% | 89.5% | 101% | 110% | 99.6% | 103% | 106% | 92.4% | 103% | – | 87.7% | 115% | 95% | 109% | 2.14% (active) | 59.5% | 105% | – |
| O=C(c1ccccc1)c1ccc(N2C(=O)C3C4c5ccccc5C(/C=C/C(=O)c5ccccn5)(c5ccccc54)C3C2=O)cc1 (configuration not stated) | 74.7% | 27.9% | 11.3% | -37.4% (active) | 20.1% | -25.4% (active) | 49.3% | 11.1% | 16% | 13.7% | 3.95% (active) | 26.4% | 29.9% | 32.4% | -19.8% (active) | -54.1% (active) | 9.77% (active) | 20.5% | – | – |
| O=C1/C(=C/c2ccc([N+](=O)[O-])cc2)COc2ccc(O)c(O)c21 | 85.5% | 41.3% | -47.3% (active) | -98.6% (active) | -8.97% (active) | -77.5% (active) | -53.1% (active) | -2.51% (active) | -1.02% (active) | -1.74% (active) | – | 14.2% | -68.6% (active) | 6.56% (active) | -40% (active) | -88.2% (active) | 4.58% (active) | 11.1% | 89.2% | – |
| CCOc1ccc(-c2nc3ccc(-c4nc5ccc(N6CCN(C)CC6)cc5[nH]4)cc3[nH]2)cc1OCC | -17.5% (active) | 50.2% | 20.8% | 98.6% | 91% | 81.9% | 40.8% | 11.3% | 9.04% (active) | 8.73% (active) | 45.8% | 14.8% | 44.4% | 7.29% (active) | 50.5% | -13.3% (active) | 11.1% | 104% | – | – |
| CCCCN1CCN(c2ccc3nc(-c4ccc5nc(-c6cc(OC)c(OC)c(OC)c6)[nH]c5c4)[nH]c3c2)CC1 | 83.8% | 106% | 80.2% | 79.8% | 131% | 86.8% | 87.9% | 25.1% | 47% | 10.7% | 55.9% | 56.2% | 117% | 84.4% | 94.2% | 67% | 45% | 102% | – | – |
| Cc1c(C)c2c(c(C)c1NC(=O)/C=C\C(=O)O)CCC(C)(CCCC(C)CCCC(C)CCCC(C)C)O2 (configuration not stated) | 27% | 74.3% | 50.6% | 37.2% | 43.6% | 45.5% | 46.8% | 13.6% | 33.9% | 9.98% (active) | 30.6% | 35.9% | 87.6% | 39.4% | 56.8% | 43.2% | 57.4% | 43.1% | 54.6% | – |
| O=C(/C=C/C12c3ccccc3C(c3ccccc31)C1C(=O)NC(=O)C12)c1ccccc1 (configuration not stated) | 30.9% | 21% | 18.8% | 39.7% | 44.3% | 32.7% | 45.2% | 12.6% | 16.6% | 20.9% | 5.51% (active) | 27.3% | 26.4% | 39.4% | 19.8% | 2.7% (active) | 14.4% | 5.9% (active) | – | – |
| COc1cc(CNC(=O)/C=C/C=C/c2ccc3c(c2)OCO3)ccc1OCc1cn(-c2ccc(Cl)c(Cl)c2)nn1 | -37.3% (active) | 13.1% | 34.1% | 45.5% | -11.4% (active) | -51% (active) | -17% (active) | 57.7% | -12.2% (active) | 24.8% | 20.9% | 11.3% | -19.8% (active) | -62.7% (active) | 6.63% (active) | -62.8% (active) | 7.23% (active) | 15.9% | – | – |
| CCOc1ccc(S(=O)(=O)c2ccc(C)cc2)c2c1no[n+]2[O-] | 82.5% | 83.9% | 94.8% | 83.3% | 92.3% | 85.6% | 71.8% | 75.7% | – | – | 67.9% | 90.7% | 99.1% | 67.5% | – | 85.2% | 78.4% | 71.8% | 77.4% | 67.2% |
| N#Cc1c(NC(=O)c2ccccc2I)sc2c1CCCC2 | 26.4% | 48.5% | 53.5% | 58.1% | 106% | 50.9% | 45% | 23.7% | 34.9% | 38.6% | 46.4% | 51.4% | 70.8% | 79.9% | 50.6% | 15.7% | 32.1% | 13.2% | – | – |
| CCn1c(Sc2nnc(NC(C)=O)s2)nc2c1c(=O)n(C)c(=O)n2C | 103% | 88.3% | 94% | 83.5% | 103% | 95.5% | 93.7% | 112% | 113% | 98.1% | 118% | 99.7% | 90.3% | 101% | 98.2% | 93.1% | 86.2% | 89.5% | – | – |
| COc1cc2ccccc2cc1C(=O)NC(=S)Nc1ccc(-c2nc3ccccc3[nH]2)cc1 | 105% | 89.9% | 83.4% | 89.8% | 83.4% | 99.2% | 90.7% | 79.2% | 91.1% | 28.3% | 71.5% | 93.1% | 103% | -35.9% (active) | 83.2% | 55% | 30.7% | 59.4% | – | – |
| CCCN1CCN(c2ccc3nc(-c4ccc5nc(-c6ccc(OCC)c(OCC)c6)[nH]c5c4)[nH]c3c2)CC1 | -73.9% (active) | -3.15% (active) | -37.5% (active) | 47.2% | -0.902% (active) | -28.9% (active) | -18.9% (active) | 5.88% (active) | 3.28% (active) | 20.9% | -18.9% (active) | -11% (active) | -15.2% (active) | -59.9% (active) | -13.2% (active) | -63.7% (active) | -37.2% (active) | 79.4% | – | – |
| COc1ccc2c(c1)/C(=C\c1sc(=S)[nH]c1O)C(C(=O)O)=N2 | 99.4% | 93.6% | 100% | 82.6% | 108% | 99.8% | 86.2% | 95.7% | 103% | 110% | 101% | 99% | 101% | 101% | 107% | 98.8% | 94% | 102% | – | – |
| COc1cc(C2CC(=O)Nc3n[nH]c(-c4ccccc4)c32)cc(OC)c1OC (configuration not stated) | 59.8% | 78.2% | 84.2% | 87.1% | 97.7% | 104% | 92% | 70.2% | 54% | 31.8% | 90.6% | 80.1% | 91.3% | 88.4% | 71.4% | 36% | 74.8% | 104% | 85.5% | – |
| C=CCOc1cccc(/C=C2\SC(=Nc3ccc(O)cc3)NC2=O)c1 | 40.6% | 28.8% | 14.9% | 20.7% | 67.7% | 24.3% | 24.4% | 4.85% (active) | 13.4% | 17.1% | -14.4% (active) | 27.4% | 27.9% | 32% | 20.3% | 6.17% (active) | 18% | 7.2% (active) | – | – |
